TDP1 inh: TDP1 (human) enzyme inhibition. Q9NUW8. recombinant TDP1, AlphaScreen DNA substrate cleavage. Potency, µM (titrated, usually from 130 µM), inactives show at the highest dose activity change, negative = inhibition, usual class: inhibitors. actives 0.28% (n = 350,000). AID 485290; further: on the % scale 0 is the no-effect control and ±100 the full control effect; nearly all actives have a fitted effect of over 40% in size
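Tdp1 1 nM final; 15 min RT w/ cpd; substrate 15 nM, 5 min; beads 10 ug/ml, 10 min; AlphaScreen read. Neg ctrl: no enzyme.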
ClpP mod: qHTS Assay for Activators of ClpP; ATP-dependent Clp protease proteolytic subunit (Bacillus subtilis (strain 168)), P80244; purified B. subtilis ClpP, FRET peptide cleavage, 20 min; Potency, µM (highest dose often 57.5 µM), without a hit: at the highest dose activity change, negative = active; actives 1.9% (n = 340,000); active means well fitted falling curve with a large enough effect; inconclusive means small, poorly fitted or top-dose-only effect; inactive means no such curve, though single readings can be large or run the other way; further: the source files actives as falling curves though it sought activators and does not explain the sign; nearly all actives have a fitted effect of over 65% in size
Target sequence (P80244 whole entry, looked up): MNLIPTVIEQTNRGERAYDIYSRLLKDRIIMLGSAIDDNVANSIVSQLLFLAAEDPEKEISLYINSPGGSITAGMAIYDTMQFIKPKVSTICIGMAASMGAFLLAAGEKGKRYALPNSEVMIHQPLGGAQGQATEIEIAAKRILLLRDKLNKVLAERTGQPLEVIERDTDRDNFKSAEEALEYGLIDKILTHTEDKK
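Buffer: 100 mM Tris/HCl pH8, 100 mM KCl, 0.05% low protease BSA, 2.5% glycerol, 0.01% Tween-20. ClpP 10 microg/mL final; 20 min RT; delta FRET normalized to ADEP and DMSO controls.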
DT40 TDP1 CPT: growth inhibition of DT40 Tdp1-/-;hTDP1 cells with camptothecin (screen for TDP1 inhibitors) | AID 686979 | actives 12% (n = 420,000) | chicken DT40 Tdp1-/-;hTDP1 cells + 20 nM CPT, ATP luminescence, 48 h | Potency, µM (top dose mostly 46.2 µM), for inactives: at the top dose activity change, negative = growth inhibition, usual class: inhibitors; further: on the % scale 0 is the no-effect control and ±100 the full control effect; nearly all actives have a fitted effect of over 55% in size
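Chicken DT40 Tdp1-/- cells stably complemented with human TDP1 were seeded at 400 cells/well in medium containing 20 nM camptothecin, exposed to pin-transferred compounds, and grown at 37 °C for at least 48 hr. Viability was read as ATP luminescence.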
DT40 TDP1 no CPT: qHTS for Inhibitors of human tyrosyl-DNA phosphodiesterase 1 (TDP1): qHTS in cells in absence of CPT; actives 15% (n = 420,000); DT40 Tdp1-/- hTDP1 cells, no CPT, ATP luminescence, 48 h; AID 686978, 2013; Potency, µM (highest dose often 46.2 µM), for inactives: top-dose activity change, negative = growth inhibition, actives largely listed as inhibitors; further: on the % scale 0 is the no-effect control and ±100 the full control effect; nearly all actives have a fitted effect of over 55% in size
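Seeded 400 DT40-hTDP1 cells/well (vehicle DMSO, no 20 nM CPT); pinned compounds; ≥48 hr at 37 °C; CellTiter-Glo luminescence as viability measure.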
Numbers without * were called inactive; ? = inconclusive; / = no result given; [ ] = dose if it differs, or a comment. The list is not random: actives were taken first. Their share in the collection is about 17%. Unless noted, the call rests on the fitted dose curve; in most records, active means well fitted curve in the direction sought with a large enough effect; inconclusive means small, poorly fitted or top-dose-only effect, or another doubt; inactive means no such curve, though single readings can be large; an effect the other way counts as inactive or inconclusive. Potency means the concentration at half of the fitted maximal effect.

SMILES	TDP1 inh	ClpP mod	DT40 TDP1 CPT	DT40 TDP1 no CPT
O=C(CCC1CCCC1)N[C@@H](Cc1ccc(O)cc1)C(=O)O	3%	0%	-7%	2%
CCOC(=O)c1c(COc2ccccc2)oc2ccc(O)cc12	3%	-9%	0%	-15%
CNC(=O)C1CCC(Cn2c(=O)c3sccc3n(Cc3ccc(F)cc3)c2=O)CC1 (centres undefined)	6%	-1%	8.2µM*	8.2µM*
Cc1cc(C)cc(NC(=O)Cn2c(=O)n(CCC(C)C)c(=O)c3cccnc32)c1	2%	-12%	-2%	-5%
CCOc1ccc2[nH]c(=O)c(CN(Cc3ccco3)C(=O)c3cccc(F)c3)cc2c1	2%	32µM*	?	23µM*
CCOC(=O)C(Cc1ccnnc1)=NO	/	/	-30%	?
CC(C)N1CCc2c(sc(NC(=O)c3ccc4ccccc4c3)c2C(N)=O)C1	2%	-8%	15µM*	?
CC(=O)c1cccc(NC(=O)N2C3CCCC2CC(NC(=O)C2CC2)C3)c1 (centres undefined)	7%	/	6%	3%
CN(C1CCCCC1)S(=O)(=O)c1ccc(C(=O)N2CCN(c3nc4ccccc4s3)CC2)cc1	0%	2%	23µM*	15µM*
Cn1nccc1C(=O)NCc1ccc2c(c1)CCN2C(=O)c1ccc(F)cc1	8%	-4%	?	?
COc1ccc(NC(=O)C2CCN(S(=O)(=O)c3c(C)noc3/C=C/c3cccs3)CC2)cc1	7%	-5%	-27%	?
COc1cccc(-c2cnc(C(O)c3ccc(Cl)cc3C)[nH]2)c1 (centres undefined)	/	3%	23µM*	16µM*
CCOc1ccccc1NC(=O)c1ccc(C(=O)Nc2ccccc2OCC)cc1	-2%[12.3 µM]	-1%	-11%	-12%
Cc1ccc(-n2cnc3c(sc4nccc(N(C)C)c43)c2=O)cc1	4%	-20%	-30%	?
COc1ccc(NC(=O)C2CCC(CNS(=O)(=O)c3ccc4c(c3)C(C)(C)C(=O)N4C)CC2)cc1 (centres undefined)	0%	0%	-7%	1%
Cc1cc(N/N=C2/CCCc3ccccc32)nc2ccccc12	6%	?	?	10µM*
Cc1ccc(Nc2ccc(C(=O)N3CCCC3)cn2)c(C)c1	-6%	-2%	?	26µM*
COc1ccccc1N1CCN(C(CNC(=O)C(=O)NCc2cccnc2)c2cccnc2)CC1 (centres undefined)	5%	-2%	?	?
COc1cc(OC)c(C2=NOC(C(=O)NCc3cccs3)C2)cc1Cl (centres undefined)	1%	/	2.3µM*	2.3µM*
CCOc1cccc(/C=N/Nc2nc(N3CCCC3)nc(N3CCCC3)n2)c1O	6%	-1%	16µM*	13µM*
CCc1nc2ccc(C(=O)Nc3cc(-c4ccccc4)ccc3OC)cn2c1N(C)Cc1nccs1	/	-8%	13µM*	9.2µM*
CCc1nc2ccc(C(=O)NCCN3CCNC3=O)cn2c1N(C)Cc1ccc(OC)cc1	/	-1%	?	?
Cc1ccc(C)c(NC(=S)Nc2cccc3cnccc23)c1	-3%	/	15µM*	16µM*
CCC(=O)Nc1nc(-c2ccccc2)ns1	2%	0%	-18%	-17%
CC(Sc1ccc(S(=O)(=O)N2CCOCC2)cn1)c1ccccc1Cl (centres undefined)	0%	/	?	29µM*
SMILES	TDP1 inh	ClpP mod	DT40 TDP1 CPT	DT40 TDP1 no CPT
Cc1[nH]c(=O)[nH]c(=O)c1S(=O)(=O)N(CC(C)C)CC(C)C	-5%	/	-11%	-12%
CCc1ccc(NC(=O)CC2C(=O)N(c3cccc(C)c3)C(=O)N2Cc2cccc(OC)c2)cc1 (centres undefined)	3%	-2%	?	?
Cc1sc2ncnc(Nc3ccc(N4CCOCC4)cc3)c2c1-c1ccccc1	-3%	-23%	16µM*	?
CC(NC(=O)CCCC1=NS(=O)(=O)c2ccccc2N1)c1ccccc1 (centres undefined)	2%	1%	-28%	?
COC(=O)C1(C)COP(=O)(Nc2ccc(OC)cc2)OC1 (centres undefined)	/	2%	-27%	-28%
Cc1cc(C)nc(-n2nc(C)c3c2NC(=O)CC3c2ccccc2OC(C)C)n1 (centres undefined)	8%	-4%	16µM*	18µM*
CCCCCCOC(=O)C[N+](C)(C)CCOC1CC2CCC1(C)C2(C)C (centres undefined)	8%	3%	?	?
O=C(NCc1ccco1)c1ccc(COc2ccccc2[N+](=O)[O-])o1	6%	0%	-13%	-6%
COc1cccc2c1C(=O)/C(=C\c1ccc(N(C)C)cc1)C2	/	0%	?	11µM*
CNC(=O)c1cc2cc(OC)ccc2n1CCN(Cc1ccccc1)Cc1ccccc1	2%	22µM*	-27%	?
CCc1ccccc1NC(=O)CN1CCN(C(=O)CCC(=O)N2CCC(c3ccccc3)=N2)CC1	0%[56.1 µM]	?	15µM*	26µM*
Cc1ccc(C(=O)NCC(=O)OCCCOC(=O)CNC(=O)c2ccc(C)c(C)c2)cc1C	2%	-2%	-16%	-13%
O=C(CN1C(=O)C2(SCC(=O)N2c2cccc(Cl)c2)c2ccccc21)NCCc1ccccc1 (centres undefined)	0%	-2%	?	?
c1cncc(-c2cn(C[C@H]3CC[C@@H]([C@@H]4CC[C@H](Cn5cc(-c6cccnc6)nn5)O4)O3)nn2)c1	/	2%	-12%	4%
COc1cc(C(C)=O)ccc1OC(=O)N1CCOCC1	/	-2%	-16%	-20%
Cc1nc(NC(=O)CSc2nc(N)cc(N)n2)sc1C	10%	/	8%	-1%
CC(C)NC(=O)C1(C)CN(S(C)(=O)=O)CC(=O)N1CCc1ccc(O)cc1 (centres undefined)	/	0%	-1%	-2%
Cc1cccc(CC(=O)Nc2cccc(-c3nc4cccnc4s3)c2)c1	0%	20µM*	-15%	?
COc1ccc(CNC(=O)c2cccc3c(-c4cccc(C(N)=O)c4)coc23)cc1OC	/	-7%	3.7µM*	5.2µM*
FC(F)(F)c1cc(NC(=S)NC(c2ccccc2)c2ccccc2)cc(C(F)(F)F)c1	2%	/	/	/
O=C(NCc1ccccc1)C(=O)NCC(c1cccnc1)N1CCN(c2ccccc2)CC1 (centres undefined)	-12%	-2%	16µM*	13µM*
COc1ccc(C(c2sc3nc(C)nn3c2O)N2CCc3ccccc3C2)cc1 (centres undefined)	8%	-1%	-20%	-22%
C=C1C[C@H](O[C@@H]2O[C@H](CO)[C@@H](O)[C@H](O)[C@H]2O)[C@@H]2[C@H](OC(=O)[C@H]2C)[C@H]2[C@H](C)[C@H](O)C[C@@H]12	-5%	0%	-19%	2%
